Percent Effect data for eleven molecules are collected here from ChEMBL document CHEMBL3988442, “University of Dundee, Small-Polar-MMV Screening Library” (2021).

Common to all, as to design: scale not given: direction of the effect not stated beside the values
Experiment [1] deals with Protein translocase subunit SecA (Escherichia coli (strain K12)) (UniProt P10408). The experiment in a line: Assay to Identify E. coli SecA ATPase Inhibitors. Particulars: 30 µM. The experiment is classed as functional.
Sequence of Protein translocase subunit SecA (Escherichia coli (strain K12)) (P10408 whole entry): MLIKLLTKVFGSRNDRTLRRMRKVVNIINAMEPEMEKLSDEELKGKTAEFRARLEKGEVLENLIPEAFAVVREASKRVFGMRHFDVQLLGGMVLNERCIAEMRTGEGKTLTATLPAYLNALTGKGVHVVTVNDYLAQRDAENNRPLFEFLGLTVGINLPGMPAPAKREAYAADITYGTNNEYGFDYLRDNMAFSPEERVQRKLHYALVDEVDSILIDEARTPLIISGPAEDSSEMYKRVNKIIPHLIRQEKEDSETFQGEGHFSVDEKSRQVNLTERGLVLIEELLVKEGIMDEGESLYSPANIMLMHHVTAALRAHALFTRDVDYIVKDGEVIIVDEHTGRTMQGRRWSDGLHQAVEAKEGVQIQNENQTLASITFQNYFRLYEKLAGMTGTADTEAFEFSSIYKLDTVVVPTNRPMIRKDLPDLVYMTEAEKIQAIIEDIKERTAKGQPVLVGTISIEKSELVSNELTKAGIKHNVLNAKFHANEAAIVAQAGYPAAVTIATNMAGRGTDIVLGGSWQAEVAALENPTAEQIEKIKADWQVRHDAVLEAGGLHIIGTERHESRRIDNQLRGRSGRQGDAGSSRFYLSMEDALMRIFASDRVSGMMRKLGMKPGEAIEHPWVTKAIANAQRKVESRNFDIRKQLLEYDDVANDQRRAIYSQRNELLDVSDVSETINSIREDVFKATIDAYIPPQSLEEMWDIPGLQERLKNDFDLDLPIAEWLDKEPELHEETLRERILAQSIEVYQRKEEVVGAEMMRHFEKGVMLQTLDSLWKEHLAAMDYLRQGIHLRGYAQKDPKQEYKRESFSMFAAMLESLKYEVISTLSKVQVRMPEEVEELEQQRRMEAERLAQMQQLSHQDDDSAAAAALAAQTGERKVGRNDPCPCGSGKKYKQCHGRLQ
In experiment [2] the target is T1, Ubiquitin-activating enzyme e1, putative (Leishmania donovani (strain BPK282A1)) (UniProt E9BSI1).
T1 sequence (whole entry): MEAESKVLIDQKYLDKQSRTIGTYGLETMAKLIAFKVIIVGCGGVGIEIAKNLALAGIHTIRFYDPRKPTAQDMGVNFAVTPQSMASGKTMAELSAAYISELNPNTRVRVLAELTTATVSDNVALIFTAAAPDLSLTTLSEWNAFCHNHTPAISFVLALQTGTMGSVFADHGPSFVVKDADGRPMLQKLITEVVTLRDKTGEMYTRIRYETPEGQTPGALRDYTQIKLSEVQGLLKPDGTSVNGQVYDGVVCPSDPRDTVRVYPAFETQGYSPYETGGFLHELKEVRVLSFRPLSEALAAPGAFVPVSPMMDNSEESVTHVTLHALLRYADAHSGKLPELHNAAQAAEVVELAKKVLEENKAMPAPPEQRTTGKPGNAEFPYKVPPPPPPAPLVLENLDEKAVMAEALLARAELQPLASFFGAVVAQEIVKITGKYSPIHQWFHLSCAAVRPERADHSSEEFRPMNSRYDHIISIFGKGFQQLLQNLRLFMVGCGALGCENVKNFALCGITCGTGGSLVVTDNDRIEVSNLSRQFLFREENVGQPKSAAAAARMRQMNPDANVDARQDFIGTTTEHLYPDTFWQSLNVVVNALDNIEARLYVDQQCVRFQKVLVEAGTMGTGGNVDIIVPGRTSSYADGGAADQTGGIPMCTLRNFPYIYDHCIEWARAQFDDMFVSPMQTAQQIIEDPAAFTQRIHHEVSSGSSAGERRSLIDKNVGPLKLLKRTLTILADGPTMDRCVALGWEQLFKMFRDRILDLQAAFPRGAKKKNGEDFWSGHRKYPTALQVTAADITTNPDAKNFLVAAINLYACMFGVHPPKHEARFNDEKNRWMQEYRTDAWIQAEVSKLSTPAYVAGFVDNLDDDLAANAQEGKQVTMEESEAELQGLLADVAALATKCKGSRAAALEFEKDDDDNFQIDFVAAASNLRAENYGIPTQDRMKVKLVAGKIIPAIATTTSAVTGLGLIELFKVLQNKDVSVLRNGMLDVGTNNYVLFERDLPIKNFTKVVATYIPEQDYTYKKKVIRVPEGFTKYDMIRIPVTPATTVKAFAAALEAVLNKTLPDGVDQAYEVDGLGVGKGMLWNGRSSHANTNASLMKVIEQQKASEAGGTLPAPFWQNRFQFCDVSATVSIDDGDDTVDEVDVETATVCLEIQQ
The experiment in a line: Leishmania donovani Ubiquitin Activating Enzyme (LdE1). The class given is functional. The note with it: 30 µM.

Experiment [3] addresses AMP-activated protein kinase, AMPK (Homo sapiens) (UniProt P54646+O43741+P54619+Q9UGJ0+Q9Y478+Q13131+Q9UGI9). The experiment can be described thus: AMP-dependent Kinase enzyme assay. An in vitro enzyme assay that detects ADP turnover that is directly proportional to AMPK activity. This uses naive AMPK that is activated during the assay with MK-8722. The class given is functional. The note with it: 30 µM.

Experiment [4] addresses Sialic acid-binding Ig-like lectin 9 (Homo sapiens) (UniProt Q9Y336). The experiment in a line: Hs-Siglec9 ALPHAscreen SOP 20170721. The note with it: 10 µM. For orientation: In Alpha technology, singlet oxygen from a donor bead excites a nearby acceptor bead.
The subject of the next experiment is Trypanosoma cruzi. The experiment can be described thus: Trypanosoma cruzi phosphomannomutase and mannose-1-phosphate guanylyltransferase assay. The note with it: 10 µM. The experiment is classed as functional.
Experiment [5] concerns the target T2, Arginase-2, mitochondrial (Homo sapiens) (UniProt P78540).
T2 sequence (whole entry): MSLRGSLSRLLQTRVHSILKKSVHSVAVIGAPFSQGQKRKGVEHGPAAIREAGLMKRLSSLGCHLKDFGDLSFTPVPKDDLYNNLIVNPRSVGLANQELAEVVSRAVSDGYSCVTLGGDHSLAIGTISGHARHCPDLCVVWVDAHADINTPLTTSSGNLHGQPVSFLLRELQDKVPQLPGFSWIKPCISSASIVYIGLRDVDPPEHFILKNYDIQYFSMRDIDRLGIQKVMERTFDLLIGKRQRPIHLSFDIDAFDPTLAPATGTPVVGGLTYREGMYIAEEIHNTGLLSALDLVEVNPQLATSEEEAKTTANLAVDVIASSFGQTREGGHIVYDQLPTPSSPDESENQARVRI
The experiment can be described thus: in vitro enzyme assay to detect the production of urea directly proportional to the activity of Arginase II. Further: in the data most compounds retested in dose-response had high values. The class given is functional. The note with it: 33.3 µM.

Experiment [6] addresses T3, Proteasome subunit beta (Trypanosoma cruzi) (UniProt O96673).
T3 sequence (whole entry): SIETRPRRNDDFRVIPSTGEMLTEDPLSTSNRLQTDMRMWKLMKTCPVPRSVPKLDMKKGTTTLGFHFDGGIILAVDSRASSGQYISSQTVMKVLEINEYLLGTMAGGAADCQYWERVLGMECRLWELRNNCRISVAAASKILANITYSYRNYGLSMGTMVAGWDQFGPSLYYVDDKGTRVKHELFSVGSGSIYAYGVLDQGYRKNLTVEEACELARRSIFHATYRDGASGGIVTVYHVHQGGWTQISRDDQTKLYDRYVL
The experiment in a line: Trypanosoma cruzi proteasome chymotrypsin-like activity (TcProtChymo) assay. Further: in the data most compounds retested in dose-response had high values. The experiment is classed as functional. Particulars: 9.37 µM.

The species entered for a further experiment is Homo sapiens. The experiment in a line: To identify inhibition of the IFN signalling (Jak-Stat) pathway via expression of an eGFP reporter gene under the control of an IFN-stimulated response element (ISRE) containing MxA promoter. The experiment is classed as functional. The note with it: 30 µM.
Experiment [7] addresses T4, Tyrosyl-tRNA synthetase, putative (Trypanosoma cruzi (strain CL Brener)) (UniProt Q4DSP6).
T4 sequence (whole entry): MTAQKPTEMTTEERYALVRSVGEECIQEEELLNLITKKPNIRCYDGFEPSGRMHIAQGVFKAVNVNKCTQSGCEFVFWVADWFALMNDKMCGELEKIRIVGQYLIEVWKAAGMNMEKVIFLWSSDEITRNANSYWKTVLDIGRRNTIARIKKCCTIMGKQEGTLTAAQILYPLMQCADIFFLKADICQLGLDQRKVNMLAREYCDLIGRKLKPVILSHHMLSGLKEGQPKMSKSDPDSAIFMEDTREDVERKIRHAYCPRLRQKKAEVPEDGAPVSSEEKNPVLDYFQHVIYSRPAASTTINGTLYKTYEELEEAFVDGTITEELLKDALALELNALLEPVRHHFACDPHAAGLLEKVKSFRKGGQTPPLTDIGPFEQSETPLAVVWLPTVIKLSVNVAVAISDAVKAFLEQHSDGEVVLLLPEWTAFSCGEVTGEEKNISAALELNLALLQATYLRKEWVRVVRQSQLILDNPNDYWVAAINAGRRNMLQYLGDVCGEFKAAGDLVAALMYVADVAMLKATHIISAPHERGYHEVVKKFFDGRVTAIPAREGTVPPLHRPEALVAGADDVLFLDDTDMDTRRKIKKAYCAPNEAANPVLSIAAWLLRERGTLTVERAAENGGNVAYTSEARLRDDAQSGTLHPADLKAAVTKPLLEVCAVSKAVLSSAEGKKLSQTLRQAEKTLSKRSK
The experiment in a line: Trypanosoma cruzi tyrosyl tRNA synthetase (TcYRS) _High Tyrosine SOP. Further: in the data most compounds retested in dose-response had high values. The experiment is classed as functional. The note with it: 30 µM.

Experiment [8] deals with T4, Tyrosyl-tRNA synthetase, putative (Trypanosoma cruzi (strain CL Brener)). The experiment can be described thus: Trypanosoma cruzi tyrosyl tRNA synthetase (TcYRS) SOP. The class given is functional. Particulars: 30 µM.
Experiment [9] addresses Chromo domain-containing protein 1 (Saccharomyces cerevisiae (strain ATCC 204508 / S288c) (Baker's yeast)) (UniProt P32657). The experiment can be described thus: ScCHD-1 Enzyme Inhibition Assay. Further: in the data most compounds retested in dose-response had high values. The experiment is classed as functional. Particulars: 30 µM.

For some of these results: Measured potencies and affinities stand elsewhere.

Sequence of Chromo domain-containing protein 1 (Saccharomyces cerevisiae (strain ATCC 204508 / S288c) (Baker's yeast)) (P32657 whole entry, the tested form may be a part): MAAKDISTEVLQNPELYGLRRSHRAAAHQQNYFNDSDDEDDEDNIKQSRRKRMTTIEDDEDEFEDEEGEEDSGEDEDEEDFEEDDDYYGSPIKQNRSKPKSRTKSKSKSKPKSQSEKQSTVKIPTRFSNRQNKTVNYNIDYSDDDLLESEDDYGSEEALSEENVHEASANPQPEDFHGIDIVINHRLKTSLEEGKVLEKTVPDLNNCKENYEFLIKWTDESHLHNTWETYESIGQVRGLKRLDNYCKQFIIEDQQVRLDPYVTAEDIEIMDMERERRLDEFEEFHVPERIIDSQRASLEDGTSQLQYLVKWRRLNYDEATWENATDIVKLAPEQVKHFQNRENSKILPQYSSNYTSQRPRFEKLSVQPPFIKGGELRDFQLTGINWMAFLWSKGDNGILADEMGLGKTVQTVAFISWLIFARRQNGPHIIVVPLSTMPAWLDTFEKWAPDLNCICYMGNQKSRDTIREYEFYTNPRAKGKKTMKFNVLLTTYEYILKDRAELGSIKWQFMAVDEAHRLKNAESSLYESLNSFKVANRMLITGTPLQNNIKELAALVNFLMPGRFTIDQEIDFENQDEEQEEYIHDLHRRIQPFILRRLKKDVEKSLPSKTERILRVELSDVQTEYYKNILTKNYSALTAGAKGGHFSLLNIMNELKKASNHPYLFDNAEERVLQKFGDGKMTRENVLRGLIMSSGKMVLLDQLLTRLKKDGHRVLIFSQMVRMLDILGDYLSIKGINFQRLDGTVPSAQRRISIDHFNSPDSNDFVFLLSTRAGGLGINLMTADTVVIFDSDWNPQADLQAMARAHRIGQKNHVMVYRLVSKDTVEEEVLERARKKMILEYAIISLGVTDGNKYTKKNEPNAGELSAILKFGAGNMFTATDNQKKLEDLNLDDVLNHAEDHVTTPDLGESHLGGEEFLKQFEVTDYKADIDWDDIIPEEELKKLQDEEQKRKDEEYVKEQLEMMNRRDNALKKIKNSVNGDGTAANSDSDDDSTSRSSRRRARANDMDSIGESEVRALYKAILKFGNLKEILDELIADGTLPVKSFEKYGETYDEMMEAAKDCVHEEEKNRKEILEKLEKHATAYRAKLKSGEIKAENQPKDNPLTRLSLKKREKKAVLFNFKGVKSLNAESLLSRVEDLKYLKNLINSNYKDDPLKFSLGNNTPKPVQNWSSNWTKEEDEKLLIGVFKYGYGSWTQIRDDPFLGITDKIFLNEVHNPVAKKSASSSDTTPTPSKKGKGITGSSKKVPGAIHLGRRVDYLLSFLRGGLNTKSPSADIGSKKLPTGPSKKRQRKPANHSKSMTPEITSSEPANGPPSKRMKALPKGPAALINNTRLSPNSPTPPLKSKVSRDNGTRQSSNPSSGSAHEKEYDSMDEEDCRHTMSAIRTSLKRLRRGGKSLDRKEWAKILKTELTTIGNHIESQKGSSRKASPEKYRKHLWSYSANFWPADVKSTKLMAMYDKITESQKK
Sequence of Sialic acid-binding Ig-like lectin 9 (Homo sapiens) (Q9Y336 whole entry): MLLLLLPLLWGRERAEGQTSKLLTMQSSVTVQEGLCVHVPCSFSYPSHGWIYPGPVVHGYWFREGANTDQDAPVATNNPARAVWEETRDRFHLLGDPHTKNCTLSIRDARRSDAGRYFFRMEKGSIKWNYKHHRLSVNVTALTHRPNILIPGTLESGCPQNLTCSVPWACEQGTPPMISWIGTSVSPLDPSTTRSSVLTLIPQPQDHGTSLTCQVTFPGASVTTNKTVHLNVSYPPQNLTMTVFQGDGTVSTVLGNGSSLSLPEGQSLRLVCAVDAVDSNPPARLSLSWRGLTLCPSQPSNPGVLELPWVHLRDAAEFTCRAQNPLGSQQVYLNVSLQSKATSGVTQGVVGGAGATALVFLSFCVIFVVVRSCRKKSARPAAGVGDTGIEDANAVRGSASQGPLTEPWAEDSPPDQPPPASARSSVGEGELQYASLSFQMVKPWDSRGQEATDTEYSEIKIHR

For the molecule `O=C(CCCc1cn[nH]c1)N1CCOCC(O)C1` (stereo unspecified), the Percent Effect in experiment [1] is -5.63%; in experiment [2], 0%; in [3], -4.88%; in experiment [4] it was -7.04%; in the experiment with Trypanosoma cruzi, 0%; in [5], -0.455%. The Percent Effect in [6] was 5.86%; in the experiment listed under Homo sapiens, -11.9%; in experiment [7], 5.38%; in experiment [8] it was 10%; in experiment [9], -3.63%.

Turning to `Cc1ccc(CNC(=O)CCSCc2csc(C)n2)cn1`, the Percent Effect is -2.98% in experiment [1]; 17.7% in experiment [2]; -1.48% in experiment [3]; -3.29% in experiment [4]; 1.42% in the experiment on Trypanosoma cruzi; 4.18% in experiment [5]. The Percent Effect in [6] was 0.0819%; in the experiment listed under Homo sapiens, 8.57%; in experiment [7], 0.493%; in [8] it was 8.86%; in [9], -3.92%.

Regarding `Cc1cc(NC(=O)CN2CCCC2c2noc(C3CC3)n2)no1` (stereo unspecified), the Percent Effect was -4.72% in experiment [1]; 13.7% in [2]; 11.2% in experiment [3]; 9.93% in [4]; 5.68% in the experiment with Trypanosoma cruzi; -0.909% in experiment [5]. The Percent Effect in [6] stood at 16.9%; in the experiment listed under Homo sapiens it was 5.99%; in experiment [7], 3.23%; in [8], 15%; in experiment [9], 22.7%.

Take `CNC(=O)CCc1cc(C)nc(C2CCCN2)n1` (stereo unspecified): the Percent Effect is -2.12% in [1]; -1.35% in [2]; 6.23% in experiment [3]; 2.54% in experiment [4]; -1.78% in the experiment with Trypanosoma cruzi; 3.02% in experiment [5]. Further, the Percent Effect in experiment [6] was 5.62%; in the experiment filed under Homo sapiens it was 13.2%; in experiment [7], 3.23%; in experiment [8], -3.9%; in experiment [9] it was 6.64%.

On to `CCOCCCC(=O)NCCC(=O)N1CCN(c2ccccn2)CC1`, for which the Percent Effect in [1] is -3.47%; in experiment [2] it was 7.89%; in experiment [3], 4.17%; in [4] it was 5.65%; in the experiment on Trypanosoma cruzi, -3.99%; in experiment [5], -4.73%. Besides, the Percent Effect in experiment [6] was 13.3%; in the experiment filed under Homo sapiens it was 2.43%; in experiment [7], 5.32%; in [8], 13%; in experiment [9], -4.16%.

`c1ccc(CCCN2CC(n3cccn3)C2)cc1`: the Percent Effect in experiment [1] was 0.15%; in [2], 2.7%; in experiment [3] it was -2.18%; in experiment [4] it was -4.46%; in the experiment on Trypanosoma cruzi it was 5.48%; in [5], -2.03%. Also, the Percent Effect was 14.7% in experiment [6]; 25.9% in the experiment filed under Homo sapiens; 7.92% in [7]; 23.2% in experiment [8]; -5.99% in [9].

Regarding `Cc1nc(C(C)(C)NC(=O)Nc2ccccc2)no1`, the Percent Effect is -11.3% in experiment [1]; -2.74% in experiment [2]; 2.23% in experiment [3]; -0.244% in [4]; -3.53% in the experiment with Trypanosoma cruzi; 3.18% in [5]. Besides, the Percent Effect in experiment [6] is 6.92%; in the experiment filed under Homo sapiens it was 17.2%; in [7], -2.15%; in experiment [8] it was 0%; in experiment [9], -0.168%.

Consider `Cc1nc(CN2CCOC(Cn3cncn3)C2)nc2ccccc12` (stereo unspecified), for which the Percent Effect was -1.64% in experiment [1]; -2.6% in experiment [2]; 3.13% in experiment [3]; 0.385% in experiment [4]; 3.04% with Trypanosoma cruzi; -1.05% in experiment [5]. Further, the Percent Effect is 9.62% in [6]; -20.1% in the experiment filed under Homo sapiens; 5.71% in experiment [7]; 0% in experiment [8]; -15.8% in [9].

On to `O=C(N[C@@H]1CN(Cc2ccc3c(c2)OCO3)[C@@H]2CCCO[C@@H]21)C1CC1`, for which the Percent Effect in experiment [1] is -7.03%; in experiment [2] it was 0%; in [3], -0.94%; in experiment [4] it was 0.764%; with Trypanosoma cruzi, -5.99%; in experiment [5] it was -55%. In addition, the Percent Effect in [6] was 13.2%; in the experiment filed under Homo sapiens, 4.07%; in experiment [7], 1.04%; in [8] it was -60%; in experiment [9] it was -2.23%.

For `COC(=O)c1ccc(N2CCN(CCN3CCOCC3)C(C)C2)cc1` (stereo unspecified), the Percent Effect in experiment [1] is -7.58%; in [2] it was 15.8%; in experiment [3], -5.32%; in experiment [4], 3.41%; in the experiment on Trypanosoma cruzi, -0.467%; in experiment [5] it was -1.8%. Besides, the Percent Effect was 2.96% in [6]; -10.7% in the experiment listed under Homo sapiens; 7.39% in experiment [7]; 13.6% in [8]; -4.27% in [9].

As to `Cc1ncc(CN(C)C2CCCN(Cc3noc(C4CC4)n3)C2)s1` (stereo unspecified), the Percent Effect in experiment [1] was -3.21%; in [2], 5.26%; in [3], -3.55%; in experiment [4], 4.27%; with Trypanosoma cruzi it was 7.52%; in [5] it was -0.766%. The Percent Effect is 8.02% in experiment [6]; 14.3% in the experiment listed under Homo sapiens; 2.45% in [7]; 12.2% in experiment [8]; -9.03% in experiment [9].
